The values that follow come from PubChem BioAssay (NCATS).

The structures appear in SMILES notation. Records with an inconclusive call do not appear. Entries that show only a call come without a potency. Active and inactive are the calls of the source. Calls come from the whole dose curve; as a rule, active = well fitted inhibition curve with a large enough effect; inconclusive = small, poorly fitted or top-dose-only effect; inactive = flat fitted curve, though single readings scatter.

Chain of Calcium and integrin-binding protein 1 (Homo sapiens) (Q99828 whole entry, looked up): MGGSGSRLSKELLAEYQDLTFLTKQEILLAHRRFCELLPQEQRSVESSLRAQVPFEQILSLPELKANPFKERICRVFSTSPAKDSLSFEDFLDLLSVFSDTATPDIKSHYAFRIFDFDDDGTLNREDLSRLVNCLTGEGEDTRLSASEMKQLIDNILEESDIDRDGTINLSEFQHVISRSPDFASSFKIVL

This test deals with Calcium and integrin-binding protein 1 (Homo sapiens) (UniProt Q99828). As to the kind of experiment: Primary qHTS for Identification of Calcium Integrin Binding Protein 1 (CIB1) Competitor (AID 1508620).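 Note: GST tagged CIB1 binding a fluorescein labelled alphaIIb integrin peptide tracer; top concentration of the series differs between compounds.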 The following applies: CIB1-GST / FITC-alphaIIb peptide fluorescence polarization; series mostly up to 114 µM. The method, boiled down:
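CIB1-GST (1 uM final) and compound incubated 15 min at room temperature before adding FITC-alphaIIb peptide tracer (100 nM final). Competition for binding read by fluorescence polarization (ex 480, em 540) after another 15 min at room temperature.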
For the molecule `COc1cccc(C2c3c(ncn(Cc4cccs4)c3=N)Oc3ccc4ccccc4c32)c1` (stereo not given), the Potency result is “inactive”.

`CCOc1ccc(NC(=O)NCC2CCCN2c2ccc(OC)cc2)cc1` (stereo not given): the Potency result is “inactive”.

On to `COc1cccc(CNc2ccc(S(=O)(=O)Nc3cc(C)on3)cc2)c1O`, for which the Potency entry was “inactive”.

Consider `Cc1cc(C)nc(NC(=S)N2CCN(c3ccc4cn(C)nc4c3)CC2)c1`, for which the Potency result is “inactive”.

As to `O=C(NCCCc1cnc[nH]1)NCCCN(Cc1ccc(Cl)c(Cl)c1)c1ccc(Br)cn1`, the Potency result is “inactive”.

Consider `Cc1ccnc(NC(=S)N2CCN(c3ccc4ccccc4n3)CC2)c1`, for which the Potency result is “inactive”.

In the case of `O=C(Nc1ccc(Cl)c([N+](=O)[O-])c1)Nc1cccc(-c2ccncc2)n1`, the Potency result is “inactive”.

For the molecule `COc1ccc(NCc2ccc(O)c3ncccc23)nc1`, the Potency entry was “inactive”.

`COc1cc2ncnc(N(C)Cc3csc(C)n3)c2cc1-c1ccc2c(c1)OCO2`: the Potency entry was “inactive”.

For `COCCNc1ccc(NC(=O)c2cccs2)cn1`, the Potency entry was “inactive”.

In the case of `Cc1cc(C)n2ncc(C(=O)Nc3ccc(S(C)(=O)=O)cc3)c2n1`, the Potency entry was “inactive”.

With `Cc1cc2c(s1)c1cnn(Cc3cccc(F)c3)c(=O)c1n2C`, the Potency entry is “inactive”.

Turning to `COc1cccc(N2C(=O)c3ccccc3C2=O)c1`, the Potency result was “inactive”.

On to `Cc1ccc(-c2csc(N3CCC(C(N)=O)CC3)n2)cc1`, for which the Potency entry was “inactive”.

`O=S(=O)(NCC1CN(S(=O)(=O)c2ccc3c(c2)OCCO3)C1)c1c(F)cccc1F`: the Potency result was “inactive”.

Take `Cc1ccccc1S(=O)(=O)N1CCN(S(=O)(=O)c2ccc3c(c2)OCCO3)CC1`: the Potency entry is “inactive”.

With `Cc1ccccc1C(=O)N1CCc2cc(-c3nc(NC(=O)Cc4ccc5c(c4)OCCO5)sc3C)ccc21`, the Potency result was “inactive”.

For the molecule `O=C1CCc2cc(S(=O)(=O)Nc3cc(F)cc(Cl)c3)c(F)cc2N1`, the Potency entry is “inactive”.

With `CN(C)S(=O)(=O)c1ccc(-c2nc(NCc3ccc(-c4ccnc(C(F)(F)F)c4)cc3)c3ccccc3n2)cc1`, the Potency entry was “inactive”.

With `O=c1c2ccccc2nc2sc(Nc3ccc(Br)cc3)nn12`, the Potency result is “inactive”.

As to `C=CCNc1oc(C2CCCC2)nc1C#N`, the Potency entry was “inactive”.

As to `C=CCNc1oc(-c2cccc(Br)c2)nc1C#N`, the Potency entry is “inactive”.

For the molecule `O=C1CCCC2=C1C(c1cnccc1C(F)(F)F)N=C(Nc1nc3ccccc3o1)N2` (stereo not given), the Potency entry was “inactive”.

For `Cc1cc2c(s1)c1cnn(Cc3c(Cl)cccc3Cl)c(=O)c1n2C`, the Potency result is “inactive”.

As to `COc1ccc(C2Nc3ccccc3C(=O)N2Cc2cccs2)cc1COc1c(C)cccc1C` (stereo not given), the Potency result was “inactive”.

On to `Cc1cc(C)nc(NC(=S)N2CCN(c3ccc(F)c(F)c3)CC2)c1`, for which the Potency result was “inactive”.

Regarding `O=S(=O)(Nc1nc(-c2ccccc2C(F)(F)F)nc2ccccc12)c1ccc(-c2cccnc2)cc1`, the Potency result was “inactive”.

On to `Oc1ccc(/C=C/c2ccccc2F)c2cccnc12`, for which the Potency result is “inactive”.

For the molecule `Cc1cc2c(s1)c1cnn(Cc3c(F)c(F)c(C)c(F)c3F)c(=O)c1n2C`, the Potency entry is “inactive”.

As to `Cc1ccc2nc3sc(C(=O)NCCCN(C)C)cc3cc2c1`, the Potency result is “inactive”.

`Cc1sc(NC(=O)Cc2ccc3c(c2)OCO3)nc1-c1ccc2c(c1)CCN2C(=O)c1ccccc1F`: the Potency entry is “inactive”.

As to `COc1ccc(C2Nc3ccccc3C(=O)N2Cc2cccnc2)cc1COc1c(C)cc(NC(C)=O)cc1C` (stereo not given), the Potency entry was “inactive”.

`Cc1ccc(N(C)S(=O)(=O)c2ccc3c(c2)CCC(=O)N3)cc1C`: the Potency result is “inactive”.

Take `O=C(OCC#CCSc1nnc(-c2cccc3ccccc23)o1)c1sccc1Cl`: the Potency result is “inactive”.

For `COc1ccc(C2Nc3ccccc3C(=O)N2Cc2ccccc2C(F)(F)F)cc1COc1ccc(NC(C)=O)cc1` (stereo not given), the Potency entry is “inactive”.

Regarding `Cc1ccnc(NCc2ccc(O)c3ncccc23)c1`, the Potency result is “inactive”.

For `O=C(O)c1ccc(CSc2nnc(-c3cccc([S+](=O)([O-])N4CCCC4)c3)n2-c2ccccc2)cc1`, the Potency result is “inactive”.

In the case of `Nc1ccccc1C(=O)NCc1ccco1`, the Potency result was “inactive”.

Regarding `COc1cccc(CNc2ccc(S(=O)(=O)Nc3ccccn3)cc2)c1O`, the Potency entry is “inactive”.

As to `O=c1c2ccccc2nc2sc(NCc3ccc([S+](=O)([O-])c4ccccc4)cc3)nn12`, the Potency result is “inactive”.
